Several values for one entry are separate records, joined by “and”; a condition that tells them apart may be missing. Equal entries are not always repeated. Inconclusive results are not listed. Where a structure was tested more than once in an assay, its records may differ in their call. Activity calls are given as the source filed them. How the source made its calls: active means hit-call score of the fitted dose curve at least 0.9, where 1 is the maximum; inconclusive means response in the unintended direction; inactive means score below 0.9.
Assays:
[1] = ATG_M_32_XSP2: Attagene TRANS-FACTORIAL Multi-Species (XSP2) HepG2 Assay for M19 Transcription Factor (Internal Marker) (AID 2283826)
Protocol: ATG_XSP2_multi-species_TRANS is a cell-based, multiplexed assay created by modifying the existing Attagene TRANS-FACTORIAL system to include a panel of nuclear receptors from some or all the following species: human (Homo sapiens), mouse (Mus musculus), frog (Xenopus laevis), zebrafish (Danio rerio), chicken (Gallus gallus), and turtle (Chrysemys picta). The ECOTOX-FACTORIAL format uses HepG2, a human liver cell line, with measurements taken at 24 hours after chemical dosing in a 24-well plate. Xsp2 included 3 nM 6-alpha-fluorotestosterone and 1.5 nM norgestrel to stimulate the androgen receptor.ATG_M_32_XSP2 is one of 29 assay components measured or calculated from the ATG_XSP2_multi-species_TRANS assay. It is designed to make measurements of mRNA induction, a form of inducible reporter, as detected with fluorescence intensity signals by Reverse transcription polymerase chain reaction (RT-PCR) and Capillary electrophoresis technology.This assay endpoint, ATG_M_32_XSP2, was analyzed in the positive analysis fitting direction relative to DMSO as the negative control and baseline of activity. […] Furthermore, this assay endpoint can be referred to as a secondary readout, because this assay has produced multiple assay endpoints where this one serves a background control function. […]

[2] = system: frog Estrogen Receptor (ER2), gene 100174814; experiment: ATG_frER2_XSP2: Attagene TRANS-FACTORIAL Multi-Species (XSP2) HepG2 Assay for frog Estrogen Receptor (ER2) (AID 2283828)
Procedure, shortened: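 Read-out: reporter transcript levels by RT-PCR with 6-FAM primer extension, HpaI digestion and capillary electrophoresis, scored as induction over DMSO control. Transfected HepG2 carrying Xenopus ER2–GAL4 chimera; compounds incubated 24 h.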

[3] = molecular target: Peroxisome proliferator-activated receptor gamma (Homo sapiens) (UniProt P37231); experiment: ATG_hPPARg_XSP2: Attagene TRANS-FACTORIAL Multi-Species (XSP2) HepG2 Assay for human Peroxisome Proliferator-activated Receptor gamma (PPARg) (AID 2283829);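 further: actives raise reporter mRNA above DMSO so AC50 reflects PPARg activation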
Procedure, shortened: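 Reporter transcripts were measured by RT-PCR, fluorescent labeling, HpaI digestion and capillary electrophoresis, relative to DMSO, 24 h post-dosing. Transiently transfected HepG2 expressed NR-Gal4 chimeras regulating GAL4-UAS reporters; medium contained 3 nM 6-alpha-fluorotestosterone plus 1.5 nM norgestrel.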

[4] = molecular target: mouse Peroxisome Proliferator-activated Receptor gamma (PPARg), Pparg (gene 19016) (UniProt P37238); experiment: ATG_mPPARg_XSP2: Attagene TRANS-FACTORIAL Multi-Species (XSP2) HepG2 Assay for mouse Peroxisome Proliferator-activated Receptor gamma (PPARg) (AID 2283830);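 further: hits are gains in reporter mRNA above DMSO so AC50 marks activation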
Procedure, shortened: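 Multiplexed TRANS reporter readout: after 24 h chemical exposure of transfected HepG2 cells (with 3 nM 6-alpha-fluorotestosterone, 1.5 nM norgestrel present), RNA reverse-transcribed, amplified, 6-FAM-labelled and resolved by capillary electrophoresis; mouse PPARg-Gal4 induction scored against DMSO.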

[5] = molecular target: Nuclear receptor subfamily 1 group I member 2 (Mus musculus) (UniProt O54915); experiment: ATG_mPXR_XSP2: Attagene TRANS-FACTORIAL Multi-Species (XSP1) HepG2 Assay for mouse Pregnane X Receptor (PXR) (AID 2283831)
Protocol: ATG_XSP2_multi-species_TRANS is a cell-based, multiplexed assay created by modifying the existing Attagene TRANS-FACTORIAL system to include a panel of nuclear receptors from some or all the following species: human (Homo sapiens), mouse (Mus musculus), frog (Xenopus laevis), zebrafish (Danio rerio), chicken (Gallus gallus), and turtle (Chrysemys picta). The ECOTOX-FACTORIAL format uses HepG2, a human liver cell line, with measurements taken at 24 hours after chemical dosing in a 24-well plate. Xsp2 included 3 nM 6-alpha-fluorotestosterone and 1.5 nM norgestrel to stimulate the androgen receptor.ATG_mPXR_XSP2 is one of 29 assay components measured or calculated from the ATG_XSP2_multi-species_TRANS assay. It is designed to make measurements of mRNA induction, a form of inducible reporter, as detected with fluorescence intensity signals by Reverse transcription polymerase chain reaction (RT-PCR) and Capillary electrophoresis technology.The assay endpoint ATG_mPXR_XSP2 was analyzed in the positive analysis fitting direction relative to DMSO as the negative control and baseline of activity. Using a type of inducible reporter, measures of mRNA for gain-of-signal activity can be used to understand the reporter gene at the transcription factor-level as they relate to the gene PXR. Furthermore, this assay endpoint can be referred to as a primary readout, because this assay has produced multiple assay endpoints where this one serves a reporter gene function. To generalize the intended target to other relatable targets, this assay endpoint is annotated to the nuclear receptor intended target family, where the subfamily is non-steroidal.
Human liver HepG2 cells are transiently transfected with multiple reporter transcription units (MRTUs) in 6-well plates using FuGene 6 reagent (Roche; 3 ml FuGene/1 mg DNA). The MRTU constructs are regulated by a cis-regulating element (promoter). […] A major difference between the CIS and TRANS system is that in CIS activities of endogenous TFs are measured, whereas the TRANS assay evaluates changes in activities of exogenous, chimeric NR-Gal4 proteins. […] At the end of 24 hour incubation, total RNA was isolated using TriZol reagent (Invitrogen). The isolated RNA is then reverse-transcribed using oligo(dT) primer and Mo-MLV reverse transcriptase (Invitrogen) with DNAse I (Ambion) treatment for 30 min. The one-tenth of the produced cDNA was amplified by PCR using Taq DNA polymerase (Invitrogen) and two reporter sequence-specific primers. The PCR products were fluorescently labeled by primer extension with 6-arboxyfluorescein (6-FAM) 5'-labeled reporter sequence-specific primer (2 min at 95 C, 20 s at 68 C and 10 min at 72 C) and these products were digested with 5U of HpaI (New England Biolabs) for 2h at 37 C. The fragments were purified using Qiaquick PCR columns (Qiagen), analyzed on an ABI 3130xL genetic analyzer (Applied Biosystems) with peak positions identified by using a set of X-rhodamine (ROX)-labeled MapMarker1000 molecular weight standards (BioVentures). The raw capillary electrophoresis data was processed using Attagraph software (Attagene).

[6] = system: zebrafish Peroxisome Proliferator-activated Receptor gamma (PPARg), gene 557037; experiment: ATG_zfPPARg_XSP2: Attagene TRANS-FACTORIAL Multi-Species (XSP2) HepG2 Assay for zebrafish Peroxisome Proliferator-activated Receptor gamma (PPARg) (AID 2283833);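 further: reporter mRNA from a zebrafish PPARg GAL4 chimera measured by RT-PCR and capillary electrophoresis; actives increase reporter signal over DMSO so AC50 reflects activation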
Procedure, shortened: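 After 24 h chemical exposure, RNA from transiently transfected HepG2 (chimeric NR-Gal4 TRANS reporters) was reverse-transcribed, PCR-amplified, 6-FAM-labelled, HpaI-cut and sized by capillary electrophoresis. Induction was scored in the positive direction relative to DMSO.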

[7] = system: zebrafish Androgen Receptor (AR), gene 100005148; experiment: ATG_zfAR_XSP2: Attagene TRANS-FACTORIAL Multi-Species (XSP2) HepG2 Assay for zebrafish Androgen Receptor (AR) (AID 2283825);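 further: hits raise reporter mRNA above DMSO so AC50 reflects agonist-type gain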
Procedure, shortened: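 After 24 h compound exposure in medium with 3 nM 6-alpha-fluorotestosterone plus 1.5 nM norgestrel, HepG2 cells carrying zebrafish AR–GAL4 reporter constructs were assessed for reporter mRNA gain by RT-PCR and capillary electrophoresis.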

[8] = molecular target: Estrogen receptor (Homo sapiens) (UniProt P03372); experiment: ATG_hERa_XSP2: Attagene TRANS-FACTORIAL Multi-Species (XSP2) HepG2 Assay for human Estrogen Receptor (ERa) (AID 2283827)
Procedure, shortened: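 Trans-activation of exogenous human ERa-Gal4 chimera read in HepG2 as reporter transcript after 24 h exposure; medium included 3 nM 6-alpha-fluorotestosterone and 1.5 nM norgestrel. Quantified by RT-PCR with capillary electrophoresis, positive-direction fitting against DMSO.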

[9] = molecular target: zebrafish Thyroid Hormone Receptor alpha (TRa), thraa (gene 30670) (UniProt Q98867); experiment: ATG_zfTRa_XSP2: Attagene TRANS-FACTORIAL Multi-Species (XSP1) HepG2 Assay for zebrafish Thyroid Hormone Receptor alpha (TRa) (AID 2283832);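 further: actives raise zebrafish TRa-Gal4 reporter transcript above DMSO baseline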
Procedure, shortened: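 Readout is reporter mRNA induction, quantified by RT-PCR and capillary electrophoresis with fluorescent labelling, after 24 h compound exposure of transiently transfected HepG2 cells carrying NR-Gal4 chimera reporters. Activity fitted upward relative to DMSO.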

[10] = system: frog Androgen Receptor (AR), gene 399456; experiment: ATG_frAR_XSP2: Attagene TRANS-FACTORIAL Multi-Species (XSP2) HepG2 Assay for frog Androgen Receptor (AR) (AID 2283824);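 further: reporter mRNA from GAL4-UAS units driven by Xenopus AR-Gal4 chimera; actives raise reporter signal above DMSO so AC50 reflects agonist-like induction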
Procedure, shortened: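 Reporter transcript induction, read by RT-PCR with fluorescent capillary electrophoresis, in human liver HepG2 cells carrying an exogenous Xenopus AR-Gal4 fusion and GAL4-driven reporters; chemical exposure 24 hours, activity scored upward against DMSO controls.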

Measured: AC50

Sequence of Estrogen receptor (Homo sapiens) (P03372 whole entry, looked up, the tested form may be a part): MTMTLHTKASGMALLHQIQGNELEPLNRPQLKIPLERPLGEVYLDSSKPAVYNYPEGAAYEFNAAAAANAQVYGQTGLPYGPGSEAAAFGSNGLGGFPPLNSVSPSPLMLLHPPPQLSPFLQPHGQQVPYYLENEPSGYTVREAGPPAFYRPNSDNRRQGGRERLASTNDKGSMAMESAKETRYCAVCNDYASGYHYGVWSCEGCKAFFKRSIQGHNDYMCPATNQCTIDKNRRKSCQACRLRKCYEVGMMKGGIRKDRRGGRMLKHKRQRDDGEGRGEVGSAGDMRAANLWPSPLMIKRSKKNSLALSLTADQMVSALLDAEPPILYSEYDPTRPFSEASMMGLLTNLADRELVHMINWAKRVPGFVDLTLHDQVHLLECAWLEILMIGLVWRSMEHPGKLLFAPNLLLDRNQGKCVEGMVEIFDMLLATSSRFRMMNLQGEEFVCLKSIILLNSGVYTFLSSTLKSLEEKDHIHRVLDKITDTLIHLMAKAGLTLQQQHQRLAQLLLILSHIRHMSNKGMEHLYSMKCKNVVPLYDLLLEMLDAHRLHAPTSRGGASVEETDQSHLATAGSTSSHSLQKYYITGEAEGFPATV
Sequence of Peroxisome proliferator-activated receptor gamma (Homo sapiens) (P37231 whole entry, looked up, the tested form may be a part): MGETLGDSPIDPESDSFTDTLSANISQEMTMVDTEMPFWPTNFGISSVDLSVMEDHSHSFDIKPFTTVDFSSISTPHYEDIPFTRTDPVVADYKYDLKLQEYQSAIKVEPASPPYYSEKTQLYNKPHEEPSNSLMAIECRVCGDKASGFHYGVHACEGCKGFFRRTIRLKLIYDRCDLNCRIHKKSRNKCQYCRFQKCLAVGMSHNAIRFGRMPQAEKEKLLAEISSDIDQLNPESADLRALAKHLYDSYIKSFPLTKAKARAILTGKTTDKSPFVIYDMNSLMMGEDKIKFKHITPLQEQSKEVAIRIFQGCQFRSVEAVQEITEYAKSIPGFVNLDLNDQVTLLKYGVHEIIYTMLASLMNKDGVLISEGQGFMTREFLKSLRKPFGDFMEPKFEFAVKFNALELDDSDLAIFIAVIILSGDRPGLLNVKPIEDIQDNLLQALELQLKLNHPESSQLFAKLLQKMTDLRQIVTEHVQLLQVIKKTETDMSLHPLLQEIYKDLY
Sequence of mouse Peroxisome Proliferator-activated Receptor gamma (PPARg), Pparg (gene 19016) (P37238 whole entry, looked up, the tested form may be a part): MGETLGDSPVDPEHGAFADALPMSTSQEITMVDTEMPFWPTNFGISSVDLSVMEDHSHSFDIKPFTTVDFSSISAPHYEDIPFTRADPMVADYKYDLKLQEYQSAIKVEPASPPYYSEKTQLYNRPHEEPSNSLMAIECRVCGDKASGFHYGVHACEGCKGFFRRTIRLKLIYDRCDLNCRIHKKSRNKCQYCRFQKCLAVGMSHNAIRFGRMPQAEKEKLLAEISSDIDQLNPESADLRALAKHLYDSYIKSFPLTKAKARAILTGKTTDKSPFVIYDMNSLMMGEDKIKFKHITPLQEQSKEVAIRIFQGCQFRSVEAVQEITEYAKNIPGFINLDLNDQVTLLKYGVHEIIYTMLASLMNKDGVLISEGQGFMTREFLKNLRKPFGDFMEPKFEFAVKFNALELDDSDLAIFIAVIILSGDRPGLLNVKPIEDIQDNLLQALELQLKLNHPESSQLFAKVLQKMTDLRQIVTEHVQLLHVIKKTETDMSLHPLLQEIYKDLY
Sequence of Nuclear receptor subfamily 1 group I member 2 (Mus musculus) (O54915 whole entry, looked up): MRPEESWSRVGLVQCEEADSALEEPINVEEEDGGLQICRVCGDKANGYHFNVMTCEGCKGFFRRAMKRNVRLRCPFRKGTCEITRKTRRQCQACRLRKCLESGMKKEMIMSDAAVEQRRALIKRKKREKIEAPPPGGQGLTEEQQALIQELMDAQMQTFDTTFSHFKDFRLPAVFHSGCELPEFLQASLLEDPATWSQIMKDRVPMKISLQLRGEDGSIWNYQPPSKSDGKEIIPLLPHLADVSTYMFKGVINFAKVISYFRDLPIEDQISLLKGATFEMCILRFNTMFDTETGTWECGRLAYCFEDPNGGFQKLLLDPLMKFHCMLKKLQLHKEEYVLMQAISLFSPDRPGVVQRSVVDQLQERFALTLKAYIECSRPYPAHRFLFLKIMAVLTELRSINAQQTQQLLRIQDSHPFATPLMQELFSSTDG
Sequence of zebrafish Thyroid Hormone Receptor alpha (TRa), thraa (gene 30670) (Q98867 whole entry, looked up, the tested form may be a part): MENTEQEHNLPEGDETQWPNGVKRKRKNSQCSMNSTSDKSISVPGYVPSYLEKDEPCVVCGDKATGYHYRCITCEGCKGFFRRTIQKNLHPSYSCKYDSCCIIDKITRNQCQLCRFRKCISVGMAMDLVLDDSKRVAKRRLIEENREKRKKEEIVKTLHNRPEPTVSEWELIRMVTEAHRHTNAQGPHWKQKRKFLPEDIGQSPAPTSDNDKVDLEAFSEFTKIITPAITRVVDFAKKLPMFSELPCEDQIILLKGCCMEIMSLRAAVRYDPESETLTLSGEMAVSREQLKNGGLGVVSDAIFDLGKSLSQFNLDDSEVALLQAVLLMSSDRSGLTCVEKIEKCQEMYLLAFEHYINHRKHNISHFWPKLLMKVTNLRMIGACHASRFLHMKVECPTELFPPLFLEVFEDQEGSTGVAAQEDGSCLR

O=c1oc2ccccc2c(O)c1C(CC(O)c1ccc(-c2ccc(Br)cc2)cc1)c1ccccc1 (stereo not drawn)
inactive: [1] | [2]
active: [3] 1.64 µM | [4] 2.5 µM | [5] 31.6 µM | [6] 6.09 µM

[Cl][Sn]([c]1ccccc1)([c]1ccccc1)[c]1ccccc1
active: [3] 0.041 µM | [4] 0.184 µM | [9] 0.925 µM
not listed: [5] | [10]
inactive: all other assays above

COCCl
active: [2] 61.9 µM | [5] 7.08 µM
inactive: [7] | [2] | [3] | [4] | [5] | [6]

CCOP(=S)(OCC)O/N=C(\C#N)c1ccccc1
active: [2] 16.1 µM and 2.28 µM | [3] 27.4 µM and 10.3 µM | [4] 22.4 µM and 15.5 µM | [5] 4.3 µM and 2.37 µM
inactive: [9] | [6]

Oc1cc(Cl)c(Cl)cc1Cl
active: [10] 5.4 µM and 2.63 µM | [2] 24.5 µM and 19.2 µM | [3] 60.1 µM and 44.2 µM | [4] 65 µM and 35 µM
inactive: [5] | [9] | [6]

CC(O)(CS(=O)(=O)c1ccc(F)cc1)C(=O)Nc1ccc(C#N)c(C(F)(F)F)c1 (stereo not drawn)
inactive: [8] | [2] | [3] | [4] | [9] | [6]
active: [4] 46.2 µM | [5] 4.25 µM

— PubChem BioAssay (EPA / NIEHS)
